Laboratory results published in the supplement of paper PMC8728848.
About 410 targets per protein were measured; listed, in parts, are those with the strongest signals and a random draw of the rest.

Assays:
Experiment in all cases: glycan array binding signal (z-score within array); higher = stronger binding
Conditions in all cases: glycan notation: IUPAC condensed, linker removed; mutation: R343A
[1] = molecular target: Fuc(a1-2)Gal(b1-3)GalNAc(b1-3)Gal(a1-4)Gal(b1-4)Glc
How it was run: (§1)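 The binding signal is a Z-score computed within each array and averaged over linkers. Arrays of the same protein sequence at different concentrations or buffers were also averaged together. Data originate from 3228 arrays in the Consortium for Functional Glycomics database, kept only where the protein sequence was available.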

[2] = molecular target: Fuc(a1-2)Gal(b1-3)GlcNAc(b1-3)Gal(b1-4)Glc
How it was run: as §1

[3] = molecular target: Fuc(a1-2)Gal(b1-4)GlcNAc
How it was run: as §1

[4] = molecular target: Fuc(a1-4)GlcNAc
How it was run: as §1

[5] = molecular target: Gal(a1-3)GalNAc
How it was run: as §1

[6] = molecular target: Gal(b1-3)Gal
How it was run: as §1

[7] = molecular target: Gal(b1-3)GlcNAc(b1-3)Gal(b1-4)Glc
How it was run: as §1

[8] = molecular target: Gal(b1-4)GalNAc(a1-3)[Fuc(a1-2)]Gal(b1-4)GlcNAc
How it was run: as §1

[9] = molecular target: Gal(b1-4)Glc
How it was run: as §1

[10] = molecular target: Gal3S(b1-3)[Fuc(a1-4)]GlcNAc
How it was run: as §1

[11] = molecular target: GlcNAc(b1-3)Gal(b1-4)GlcNAc(b1-3)Gal(b1-4)GlcNAc
How it was run: as §1

[12] = molecular target: Kdn(a2-3)Gal(b1-4)GlcNAc
How it was run: as §1

[13] = molecular target: Man(a1-2)Man(a1-3)[Man(a1-2)Man(a1-6)]Man
How it was run: as §1

[14] = molecular target: Man(a1-2)Man(a1-3)[Man(a1-2)Man(a1-6)]Man(a1-6)[Man(a1-2)Man(a1-2)Man(a1-3)]Man
How it was run: as §1

[15] = molecular target: Man(a1-2)Man(a1-3)[Man(a1-2)Man(a1-6)]Man(a1-6)[Man(a1-2)Man(a1-2)Man(a1-3)]Man(b1-4)GlcNAc(b1-4)GlcNAc
How it was run: as §1

[16] = molecular target: Man(a1-2)Man(a1-3)[Man(a1-6)]Man(a1-6)[Man(a1-2)Man(a1-3)]Man(b1-4)GlcNAc(b1-4)GlcNAc
How it was run: as §1

[17] = molecular target: Man(a1-2)Man(a1-6)[Man(a1-3)]Man(a1-6)[Man(a1-2)Man(a1-2)Man(a1-3)]Man
How it was run: as §1

[18] = molecular target: Man(a1-3)[Man(a1-6)]Man(a1-6)[Man(a1-2)Man(a1-3)]Man(b1-4)GlcNAc(b1-4)GlcNAc
How it was run: as §1

[19] = molecular target: Neu5Ac(a2-3)Gal(b1-4)GlcNAc(b1-3)Gal(b1-4)[Fuc(a1-3)]GlcNAc
How it was run: as §1

[20] = molecular target: Neu5Gc(b2-6)Gal(b1-4)GlcNAc
How it was run: as §1

B1: Surfactant Protein D (Human); Neck + Carbohydrate Recognition Domain (NCRD) (Homo sapiens) (protein)
chain: MLLFLLSALVLLTQPLGYLEAEMKTYSHRTMPSACTLVMCSSVESGLPGRDRDGREGPRGEKGDPGLPGAAGQAGMPGQAGPVGPKGDNGSVGEPGPKGDTGPSGPPGPPGVPGPAGREGALGKQGNIGPQGKPGPKGEAGPKGEVGAPGMQGSAGARGLAGPKGERGVPGERGVPGNTGAAGSAGAMGPQGSPGARGPPGLKGDKGIPGDKGAKGESGLPDVASLRQQVEALQGQVQHLQAAFSQYKKVELFPNGQSVGEKIFKTAQFVKPFTEAQLLCTQAGGQLASPRSAAENAALQQLVVAKNEAAFLSMTDSKTEGKFTYPTGESLVYSNWAPGEPNDDGGSEDCVEIFTNGKWNDAACGEKRLVVCEF
glycan array binding signal (z-score) [1]: -0.236 | glycan array binding signal (z-score) [2]: -0.397 | glycan array binding signal (z-score) [3]: -0.207 | glycan array binding signal (z-score) [4]: -0.016 | glycan array binding signal (z-score) [5]: -0.163 | glycan array binding signal (z-score) [6]: -0.274 | glycan array binding signal (z-score) [7]: -0.279 | glycan array binding signal (z-score) [8]: -0.214 | glycan array binding signal (z-score) [9]: -0.341 | glycan array binding signal (z-score) [10]: 0.046 | glycan array binding signal (z-score) [11]: -0.173 | glycan array binding signal (z-score) [12]: -0.194 | glycan array binding signal (z-score) [13]: 9.14 | glycan array binding signal (z-score) [14]: 6.17 | glycan array binding signal (z-score) [15]: -0.269 | glycan array binding signal (z-score) [16]: 9.15 | glycan array binding signal (z-score) [17]: 2.79 | glycan array binding signal (z-score) [18]: 6.5 | glycan array binding signal (z-score) [19]: -0.226 | glycan array binding signal (z-score) [20]: -0.326
